# Compound activity: PubChem BioAssay, National Center for Advancing Translational Sciences (NCATS)
# This is a sample that favours compounds with a hit; in the whole collection about 2.8% have one here.
# SNCA expr inhib: reduces expression of the alpha-synuclein gene; actives 0.17% (n = 140,000); HEK-293 SNCA-luciferase knock-in, luminescence, 24 h; AID 1671194; Potency, µM (highest dose often 57.2 µM), without a hit: at the top dose activity change, negative = inhibition, actives largely listed as inhibitors;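 note: potency is the fitted concentration of half-maximal effect; plate controls were DMSO cells for no effect and cell-free wells for full effect; nearly all actives have a fitted effect of over 45% in size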
# KDM5B inhibitor: inhibitors of human KDM5B histone demethylase. Q9UGL1. KDM5B demethylase, FDH-coupled NADH fluorescence (FDH is formaldehyde dehydrogenase). Potency, µM (series often up to 57.7 µM), usual class: inhibitors. actives 2.6% (n = 220,000). AID 1347165; note: potency is the fitted concentration of half-maximal effect; 0% is about no effect; nearly all actives have a fitted effect of over 70% in size
#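 qHTS format, multiple compound concentrations. Buffer 50 mM HEPES pH 7.5/0.01% Tween-20; 200 nM KDM5BΔAP final; 10 min compound preincubation; substrate-mix levels 12.5 µM peptide, 25 µM α-KG, 0.25 mM NAD⁺; 30 min RT; ΔRFU.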
# SNCA viab count: reduces viability of HEK-293 SNCA reporter cells; HEK-293-SNCA-luc viability, GF-AFC fluorescence, 24 h; Potency, µM (titrated, usually from 57.1 µM), for inactives: at the highest dose activity change, negative = cytotoxicity, actives largely listed as cytotoxic; actives 0.12% (n = 150,000);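 note: potency is the fitted concentration of half-maximal effect; 0% = DMSO-treated cells and -100% = medium-only wells without cells; nearly all actives have a fitted effect of over 30% in size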
#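 Cytotoxicity counterscreen: after 24 h compound treatment of genome-edited SNCA-luciferase HEK-293 cells, live-cell protease substrate GF-AFC read by fluorescence after 30 min; activity scaled between DMSO (0%) and medium-only (-100%), curves Hill-fitted.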
# IP6K1 inhibitor: blocks human inositol hexakisphosphate kinase 1; Q92551; IP6K1 kinase, ADP-Glo luminescence, 2 h; stronger effect = lower value; activity change, % (series mostly up to about 58 µM); actives 0.81% (n = 140,000); AID 1645851; in the data active = activity change below about -25%; note: % is set by controls: 0 for no effect and ±100 for the full control effect
# Target sequence (Q92551 whole entry, looked up): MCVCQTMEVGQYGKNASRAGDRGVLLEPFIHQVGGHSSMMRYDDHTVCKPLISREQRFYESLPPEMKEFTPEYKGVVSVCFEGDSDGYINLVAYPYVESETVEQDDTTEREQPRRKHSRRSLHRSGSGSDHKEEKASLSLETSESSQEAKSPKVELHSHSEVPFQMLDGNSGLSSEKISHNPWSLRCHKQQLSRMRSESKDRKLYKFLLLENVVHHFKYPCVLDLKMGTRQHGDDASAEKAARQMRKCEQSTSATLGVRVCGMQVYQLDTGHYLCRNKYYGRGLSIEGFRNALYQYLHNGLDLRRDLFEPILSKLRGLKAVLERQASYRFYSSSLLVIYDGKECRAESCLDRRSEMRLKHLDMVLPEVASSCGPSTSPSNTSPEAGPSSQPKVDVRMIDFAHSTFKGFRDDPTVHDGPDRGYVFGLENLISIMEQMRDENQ
#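 ADP-Glo luminescence measures ADP made by human IP6K1 during a 2 h RT reaction with ATP/IP6 (mix at 1.3 mM/130 uM); top library doses 57.5 and 19.1 uM final.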
# IP6K1 inh cnf: confirmation of human IP6K1 inhibitors. shares compounds with IP6K1 inhibitor. recombinant IP6K1 kinase, ADP-Glo luminescence, 2 h. Potency, µM (series often up to 49 µM), inactives show at the top dose activity change, negative = inhibition, most hits filed as inhibitors. actives 13% (n = 1,200). AID 1645852; note: potency is the fitted concentration of half-maximal effect; % is set by controls: 0 for no effect and ±100 for the full control effect; nearly all actives have a fitted effect of over 65% in size
# * hit, by the source's call; i = inactive; ? = inconclusive; · = not tested or not shown; [ ] = another dose, or the depositor's remark. Unless noted, calls come from the whole dose curve; as a rule, active = well fitted curve in the direction sought with a large enough effect; inconclusive = small, poorly fitted or top-dose-only effect, or another doubt; inactive = no such curve, though single readings can be large; an effect the other way counts as inactive or inconclusive.
SMILES,SNCA expr inhib,KDM5B inhibitor,SNCA viab count,IP6K1 inhibitor,IP6K1 inh cnf
N#Cc1ccc(N2CCCC3(CCC(=O)N(Cc4ccccc4)C3)C2)nc1 (stereo unspecified),-14%,?,-14%,9,·
COc1cc(S(=O)(=O)N2CCc3c(nc[nH]c3=O)C2)c(OC)cc1C,16%,i,1%,-30*,-4%
CCOC(=O)C1CCCN(C(=O)c2ccc3c(c2)sc2nc(-c4ccc(C)cc4C)cn23)C1 (stereo unspecified),33%,i,-12%,-3,·
CC1(COCC2CC2)COc2ccc(C(=O)Nc3ccc(Cl)cc3)cc2N1 (stereo unspecified),19%[87.6 µM],?,-26%[87.6 µM],4,·
Cc1nnc(NC(=O)c2nc(S(=O)(=O)Cc3ccccc3)ncc2Cl)s1,?,?,?,-35*,-18%
Cn1c(CCC(=O)N2CCCOCC2)nc2cc(S(=O)(=O)N3CCCC3)ccc21,10%,i,5%,-31*,-9%
CN(c1cc(=O)c2ccnc(Nc3ccc(F)c(Cl)c3)c2o1)C1CCOCC1,0%[87.6 µM],28µM*,-7%[87.6 µM],-25*,20%
CC(C)NC(=O)NC1CCN(C(=O)c2ccc(-c3ncccc3C#N)cc2)CC1,23%,·,11%[12.5 µM],24,·
Cc1ccc2nc(C(=O)NCc3nncn3CCc3ccccc3)cn2c1,-2%,?,1%,11,·
CCn1nc(C)c(-c2cc(C(=O)NCC3Cn4cccc4CN3C)no2)c1C (stereo unspecified),3%,?,-10%,-10,·
COCCN1C(=O)CO[C@H]2CN(Cc3ccccc3)C[C@H]21,-15%[87.6 µM],i,4%[87.6 µM],-5,·
O=[S+]1([O-])NC2(CCN(Cc3c(F)cccc3F)C2)COc2ncccc21 (stereo unspecified),4%,i,9%,19,·
COCc1ccc2c(c1)c(OC(C)(C)C(=O)N1CCOCC1)nn2Cc1cccc(OC)c1,17%,?,1%,0,·
Cc1nccn1CC(=O)N1CCCn2cc(-c3cccc(C#N)c3)nc21,-4%,?,1%,3,·
Cc1nn(-c2ccccc2)c2c1C(C1CC1)N(C1CN(C(=O)c3ccccc3Cl)C1)C2=O (stereo unspecified),·,·,·,15,·
Cc1ccc(NC(=O)c2nc(S(C)(=O)=O)ncc2N(Cc2ccco2)Cc2ccco2)cc1C,-7%,?,8%,-29*,-5%
COc1ccc(CN2CCN(S(=O)(=O)c3ccccc3)CC2)c(OC)c1,-3%,?,-6%,-49*,-3%
FC(F)(F)c1ccccc1-c1nc(NCc2ccccc2)c2ccccc2n1,·,·,·,·,31%
CC(OC(=O)C1CCC1)C(=O)NC(N)=O (stereo unspecified),·,i,·,·,·
O=Cc1cccc(-c2ccccc2F)c1,22%[87.6 µM],i,8%[87.6 µM],-29*,?
CCCN1C(C(=O)c2ccccc2)=C(OC(=O)COc2ccccc2)c2ccccc2S1(=O)=O,?,?,?,-28*,?
COc1cccc(NC(=O)C2CCCN(S(=O)(=O)c3ccc4[nH]c(=O)ccc4c3)C2)c1 (stereo unspecified),2%,i,-10%,-33*,0%
COCC1(CNS(=O)(=O)c2ccc(Cl)cc2)C[C@@H](O)[C@@H](O)C1 (stereo partly specified),0%[87.6 µM],i,4%[87.6 µM],-5,·
COc1ccc(Nc2ccnc(N3CCN(C(=O)c4ccc(C(F)(F)F)cc4)CC3)n2)cc1,3%,·,-16%,6,·
C[C@]1(C2CCCC2)Cc2cc(OCC(=O)O)c(Cl)c(Cl)c2C1=O,·,·,4%,-42*,7.3µM*
SMILES,SNCA expr inhib,KDM5B inhibitor,SNCA viab count,IP6K1 inhibitor,IP6K1 inh cnf
COC(=O)c1c(SC)nc2ccccc2c1OCc1ccccc1Cl,-13%,i,-1%,-26*,-7%
O=C(C1CCCCC1)N1CC[C@H](c2nnc(-c3cccnc3)o2)C1,-3%[87.6 µM],i,-5%[87.6 µM],11,·
O=C(C1CCC(=O)N(C2CCCC2)C1)N1CCN(c2nccs2)CC1 (stereo unspecified),3%,i,0%,-12,·
COCC(=O)N[C@@H]1C[C@H](COC)[C@@H](O)[C@H]1O,2%[87.6 µM],i,5%[87.6 µM],0,·
CCOc1ccc(CNC(=O)C(C)n2ncn3cccc3c2=O)cc1 (stereo unspecified),-11%,i,5%,-27*,-11%
CO/N=C(\C(=O)N[C@@H]1C(=O)N2C(C(=O)O)=C(CSc3nc(=O)c(O)nn3C)CS[C@H]12)c1csc(N)n1,-7%[25.6 µM],·,-18%[23.9 µM],-79*,?
Cc1ccc(C(=O)OCC(=O)c2ccc(C3CCCCC3)cc2)cc1,·,i,·,·,·
Cc1cc(C)n2nc(C(=O)N3CCC(Cc4cccc(C(N)=O)c4)C3)nc2n1 (stereo unspecified),-7%,i,-1%,12,·
Cc1cccc(Nc2sc(C(=O)c3ccc(Cl)cc3)c(N)c2C(N)=O)c1,0%,?,-9%,-39*,-10%
Cc1cnc(Nc2ccc(F)cc2Cl)nc1-c1c[nH]c(C(=O)NC(CO)c2cccc(Cl)c2)c1 (stereo unspecified),·,·,-27%,-42*,9.2µM*
Cc1ccc(CNc2oc(-c3ccc(COc4ccc(Cl)cc4)o3)nc2C#N)cc1,-17%,?,4%,-30*,12%
CC(=O)NO,-26%[25.6 µM],·,-16%[23.9 µM],-28*,-7%
COCCNc1nc2c([S+](=O)([O-])c3ccc(OC)cc3)nnn2c2ccccc12,6%,?,2%,3,·
CN1c2cc(C(=O)N3CCOCC3)ccc2OCC1CC(=O)NC(C)(C)C (stereo unspecified),3%,i,-6%,8,·
O=C(c1ccc(F)cc1)N1Cc2[nH]cnc2C[C@H]1c1nc(-c2ccc(Cl)cc2)no1,2%[87.6 µM],i,-3%[87.6 µM],-39*,?
O=C(c1ccc2c(c1)OCO2)N1CCCC2(C1)Nc1cccnc1NC2=NC1CCCC1 (stereo unspecified),13%,?,-24%,14,·
O=C(Oc1ccc(Cl)cc1)c1cc2ccccc2oc1=O,·,i,·,·,·
O=S1(=O)CCN(Cc2cn(C[C@H]3C[C@@H](NCc4cccnc4)[C@H](O)[C@@H]3O)nn2)CC1,-22%,?,-6%,10,·
CCc1nc2ccccc2n1CCCCOc1ccccc1C,?,?,0%,-30*,-22%
Cc1ccc(CN2CCC(CNc3cc(C4CC(O)C4)ncn3)CC2)o1 (stereo unspecified),14%,i,-2%,-5,·
CCOC(=O)C1CCCN(C(=O)c2ccc3c(c2)sc2nc(-c4cccc(OC)c4)cn23)C1 (stereo unspecified),42%,?,1%,-31*,3%
Cc1nc2ccccc2n1CCC(=O)N1C[C@@H](C)[C@](O)(C(C)C)C1,9%,i,2%,-37*,-9%
Cc1ccc(-c2noc([C@@H]3Cc4nc[nH]c4CN3CC3CCCCC3)n2)cc1,-3%[87.6 µM],?,-18%[87.6 µM],-14,·
C=CCCC(=O)N1[C@@H](c2ccco2)[C@@H](C(=O)NC)C[C@]12CCCCN(CCO)C2=O,·,·,·,-6,·
